Rows were chosen to be rich in hits. Some 11% of all compounds tested hit in one or more screens of this group.
hNpr1 antagonist = Natriuretic polypeptide receptor (hNpr1) antagonism - Primary qHTS; HEK293 hNpr1 GloSensor cGMP, ANP-stimulated luminescence; Potency, µM (titrated, usually from 46.3 µM), for the others: at the highest dose activity change, negative = inhibition, hits mostly inhibitors; 1.6% of 76,000 active; Atrial natriuretic peptide receptor 1 (Homo sapiens), P16066; calls by dose curve; note: nearly all actives have a fitted effect of over 60% in size
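Compound pre-incubated 30 min at room temperature on GloSensor-loaded HEK293 cells stably carrying hNpr1 and the pGS-40F cGMP biosensor. Stimulation uses hNppA at 0.1 nM final; luminescence is taken at baseline and 20 min post-agonist.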
Luciferase inh = Firefly luciferase inhibition profiling of diverse chemical library using quantitative high-throughput screening | Luciferin 4-monooxygenase (Photinus pyralis), P08659 | purified P. pyralis luciferase, luminescence, biochemical | Potency, µM (doses to about 115 µM), most hits filed as inhibitors | 2.5% of 76,000 active | AID 1347043, 2019; note: nearly all actives have a fitted effect of over 65% in size
Target sequence (P08659 whole entry, looked up): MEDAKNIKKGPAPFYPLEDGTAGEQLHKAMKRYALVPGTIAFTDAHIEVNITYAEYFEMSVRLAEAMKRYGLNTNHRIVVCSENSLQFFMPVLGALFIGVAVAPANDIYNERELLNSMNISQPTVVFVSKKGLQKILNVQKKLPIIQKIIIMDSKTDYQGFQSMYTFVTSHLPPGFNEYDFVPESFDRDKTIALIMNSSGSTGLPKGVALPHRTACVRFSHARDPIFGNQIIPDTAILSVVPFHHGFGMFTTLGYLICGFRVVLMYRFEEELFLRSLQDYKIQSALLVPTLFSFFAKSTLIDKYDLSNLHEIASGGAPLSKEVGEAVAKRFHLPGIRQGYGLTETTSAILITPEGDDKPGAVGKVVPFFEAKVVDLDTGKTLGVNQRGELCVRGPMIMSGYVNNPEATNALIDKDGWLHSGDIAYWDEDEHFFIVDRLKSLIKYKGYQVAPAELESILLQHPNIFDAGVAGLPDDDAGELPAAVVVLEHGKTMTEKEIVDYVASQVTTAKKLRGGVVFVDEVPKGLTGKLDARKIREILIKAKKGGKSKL
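FLuc 10nM, D-luciferin 10uM, ATP 10uM, Mg acetate 10mM, Tris acetate pH 7.5, Tween/BSA; cpd qHTS; enzyme added last; CCD luminescence.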
HEK cytotox = Cytotoxic Profiling in HEK 293 Cell Line of Diverse Libraries Using Quantitative High-Throughput Screening | HEK 293 viability, ATP luminescence (CellTiter-Glo), 48-72 h | Potency, µM (highest dose often 115 µM), without a hit: at the top dose activity change, negative = cytotoxicity, actives largely listed as inhibitors | 6.6% of 94,000 active | AID 1345083, 2018; note: nearly all actives have a fitted effect of over 60% in size
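HEK 293 cells seeded at 250 cells/well were exposed to compound for 48 or 72 hr at 37 degree Celsius. Viability taken as ATP content by CellTiter-Glo luminescence.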
3T3 cytotox = Cytotoxic Profiling in NIH 3T3 Cell Line of Diverse Libraries Using Quantitative High-Throughput Screening | NIH 3T3 viability, CellTiter-Glo ATP luminescence, 48-72 h | Potency, µM (titrated, usually from 96.7 µM), without a hit: at the highest dose activity change, negative = cytotoxicity, hits mostly inhibitors | 4.3% of 94,000 active | AID 1345082, 2018; note: nearly all actives have a fitted effect of over 55% in size
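NIH 3T3 cells at 400 cells/well received 23 nL of compound by pintool and were incubated 48 or 72 h at 37 °C. Viability was read as ATP-coupled CellTiter-Glo luminescence.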
* = called active by the depositor; i = inactive; u = inconclusive; x = not tested or not shown; ! = not active in a repeat; [ ] = remark or other dose. Unless noted, calls come from the whole dose curve; as a rule, active = well fitted curve in the direction sought with a large enough effect; inconclusive = small, poorly fitted or top-dose-only effect, or another doubt; inactive = no such curve, though single readings can be large; an effect the other way counts as inactive or inconclusive. % is set by controls: 0 for no effect and ±100 for the full control effect; potency is the fitted concentration of half-maximal effect.

SMILES	hNpr1 antagonist	Luciferase inh	HEK cytotox	3T3 cytotox
CNC(=O)c1cc(C2CC2)nc2onc(C3CCN(C(=O)c4ccncc4)CC3)c12	x	x	u	4%
Cc1csc(NC(=O)[C@@H]2C[C@H](c3cccc(C(F)(F)F)c3)N(Cc3cnn(C)c3)C2)n1	-13%	i	u	28µM*
COc1ccc2[nH]c(C[C@@H]3C[C@@H](C(C)C)[C@H](CNCc4ccccc4O)C=C3C)nc2n1	u	i	45µM*	35µM*
COCC(=O)Nc1ccc2c(c1)CN(Cc1cccc(OC)c1OC)CCO2	x	x	-23%	-36%
CCOC(=O)C1=C(C)N=C2SC=C(CC(=O)Nc3ccc(OC)cc3)N2C1c1ccccc1F (configuration not stated)	-26%	i	u	u
CCC(CC)NC(=O)C1CCN(C(=O)c2ncn3c2COC(c2ccc(F)cc2)C3)CC1 (configuration not stated)	5%	u	-14%	i
COc1ccc(CNC(=O)N2CCC(c3noc(-c4ccccc4)n3)C2)cc1 (configuration not stated)	u	i	45µM*	u
O=c1cc(-c2ccncc2)oc2c(-c3cccc(O)c3)nccc12	3%[70.6 µM]	i	u	22µM*
COc1ccc(CN(C)C(=O)C2(c3ccc(OC)cc3)CCOCC2)cc1	x	x	u	-10%
COc1cccc(-c2cc(C3CCN(C(=O)Nc4ccc5c(c4)OCCO5)CC3)[nH]n2)c1	u	25µM*	u	40µM*
CN1CCN(c2ccc(-c3cc4c(ccn4C)c(C(=O)NCc4cnccn4)n3)cc2)CC1	-1%	u	45µM*	u
CN(C)Cc1cc(C[C@@H]2C[C@H](N(Cc3ccco3)Cc3ccco3)C2(C)C)no1	-4%[70.6 µM]	i	71µM*	79µM*
CCN1CCC(N2CCC3(CC2)NCCc2c3[nH]c3ccc(OC)cc23)CC1	2%	i	32µM*	32µM*
COc1ccc(Cn2c(=O)c(C(=O)NCCSC)nc3cccnc32)cc1	x	x	-8%	-23%
Cc1nn(-c2ccccc2)c2c1C(C(C)C)N(C1CCN(C(=O)Nc3ccccc3)CC1)C2=O (configuration not stated)	x	x	i	-6%
CN(CCc1noc(C2CN(Cc3cccc(C#N)c3)C2)n1)C(=O)C1CCOCC1	x	x	-25%	-28%
Nc1ncccc1CN1CCc2c(n(Cc3ccccc3)n(-c3ccccc3)c2=O)C1	-14%[70.6 µM]	i	u	-25%[138 µM]
CN1CCC(N2CC[C@H](c3nc4ccccc4[nH]3)C2)CC1	4%[70.6 µM]	71µM*	-14%[230 µM]	-22%[230 µM]
CC(=O)Oc1c(-c2ccc(NC(=O)c3ccc4c(c3)OCO4)cc2)c(C2CC2)nn1-c1cccc(F)c1	-1%	i	-23%	u
CC(C)NC(=O)c1nc(C(C)(C)C)c2cnccn12	x	x	-25%[172 µM]	u
Cn1cccc1CN1CCC(Oc2ccccc2-c2nc(-c3ccncc3)no2)C1 (configuration not stated)	x	x	u	40µM*
CC(C)CCN1CCOc2cc(C(=O)NCCOc3ccccc3)ccc2C1	-11%[70.6 µM]	i	100µM*	u
COc1ccccc1-c1cccc(CN2CCCC(C(=O)NCCc3ccc(F)cc3)C2)c1 (configuration not stated)	x	x	u	32µM*
O=C1NC(=NC2CCCCC2)C2(CCCN(CC3CC3)C2)N1c1cccnc1 (configuration not stated)	x	x	-28%	u
Cc1nnc(-c2cc(-c3ccc(CO)cc3)ccn2)n1Cc1ccccc1	2%[70.6 µM]	i	u	u
SMILES	hNpr1 antagonist	Luciferase inh	HEK cytotox	3T3 cytotox
COc1ccc(-c2onc(C)c2C(=O)NCc2ccccc2)cc1	0%	i	u	u
O=C(c1ccccn1)N1CCCC(C(=O)N2CCCC(c3nc4ncccc4[nH]3)C2)C1 (configuration not stated)	x	x	-6%	2%
O=C(c1ccc(-c2cccs2)cc1)N1CCC(N[S+](=O)([O-])c2cccs2)CC1	x	x	45µM*	u
Cc1ccc(CN2CCc3oc(C)c(C(=O)NCCN4CCCCC4)c3C2)cc1	-13%	i	u	-28%
CN(C)c1ccc(CN[C@H]2CC(C)(C)[C@@H]3C[C@@](C)(O)CC[C@]23CCC(=O)NCCc2c[nH]c3ccccc23)cc1	-9%	i	18µM*	18µM*
COc1cccc(-c2ccc3c(n2)CN(Cc2ccc(F)cc2)C(=O)CO3)c1	u	i	89µM*	u
CCCS(=O)(=O)N1CCCC1c1nc2ccccc2s1 (configuration not stated)	9%	i	u	-29%
Cn1cc(CN2CCNc3cc(-c4ccccc4)ncc3C2)cn1	3%[70.6 µM]	45µM*	u	-13%[138 µM]
O=C1NC(=NC2CCCCC2)C2(CCCN(CC3CCCCC3)C2)N1c1cc(F)cc(F)c1 (configuration not stated)	x	x	u	28µM*
COc1ccc(C(=O)N[C@@H]2CCC[C@@H]2C(=O)N2CCN(C(=O)c3ccco3)CC2)cn1	-1%	i	-13%	-5%
COCCCNC(=O)c1ccc2nnc(CC3CC3)n2c1	x	x	-14%[172 µM]	-23%[138 µM]
COCCNC(=O)C1(C)CN(C)Cc2ccc(Nc3ccccc3)nc21 (configuration not stated)	0%[70.6 µM]	i	u	-23%[138 µM]
CCOc1ccc(NC(=O)c2cc3n(n2)CC(c2ccc4c(c2)OCO4)OC3)cc1 (configuration not stated)	16µM*	u	22µM*	u
Cc1nn2c(c1-c1ccccc1OCc1ccccc1)N(C(=O)Cc1ccccc1)CCC2	u	i	79µM*	45µM*
COc1ccc(NC(=O)N2C[C@@H]3C[C@H](C2)c2ccc(NS(=O)(=O)c4ccc(NC(C)=O)cc4)c(=O)n2C3)cc1	3%	i	4%	-2%
COc1ccc(C(=O)NC2CCCN(c3cc(-c4ccc(F)cc4)[nH]n3)C2)cc1 (configuration not stated)	-12%	u	u	u
CN(C)CC(C)(C)NC(=O)c1csc2nc(-c3cccc(C(F)(F)F)c3)cn12	-9%	i	45µM*	u
Cc1ccc(Nc2ccnc(N3CCC(NC(=O)c4ccc(Cl)cc4)CC3)n2)cc1	x	x	22µM*	32µM*
O=C(NCc1cccs1)c1ccc2c(c1)CC(=O)N2Cc1ccc(F)cc1	-1%	i	u	-20%
Cc1ccc(C(=O)N2C(C(=O)NCC(C)C)COC23CCN(C(=O)c2cccc(Cl)c2)CC3)cc1 (configuration not stated)	-11%	i	-24%	u
O=C1CO[C@H]2CCN(Cc3ccccc3Cl)CC[C@@H]2N1c1ccccc1	-26%[70.6 µM]	i	79µM*	u
COc1ccc(CNC(=O)C2CCN(c3nccc(Nc4ccccc4Cl)n3)CC2)cc1	x	x	25µM*	35µM*
O=C(Nc1ccc2c(c1)CN(Cc1ccc(Cl)cc1)C(=O)CO2)c1ccc(F)cc1F	-27%	i	79µM*	u
